The values that follow come from PubChem BioAssay (EPA / NIEHS).

The target in test [1] is human Retinoic Acid Receptor gamma (RARg), RARG (gene 5916) (UniProt P13631). As to the kind of experiment: ATG_RARg_TRANS: Attagene TRANS-FACTORIAL HepG2 Assay for human Retinoic Acid Receptor gamma (RARg) (AID 2283009). Summed up:
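Gain-of-signal relative to DMSO is reported from fluorescent capillary electrophoresis of RT-PCR reporter products. These came from HepG2 cells expressing transfected RARg-GAL4 chimeras with UAS reporters, harvested 24 h after dosing.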

Read-out in test [2]: Pselectin, SELP (gene 6403)
In words: BSK_4H_Pselectin: BioMAP Diversity Plus: 4H Assay for Pselectin Biomarker Activity (AID 2283026; active = hit-call score of the fitted dose curve at least 0.9, where 1 is the maximum; inactive = score below 0.9). Conditions: primary human endothelial cells (HUVEC); actives raise or lower the signal. Summed up:
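Bidirectional fits against DMSO gave the endpoint. Cells: primary human umbilical vein endothelium, chemical-treated for 24 h before ELISA detection of P-selectin.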

Read-out in test [3]: Macrophage colony-stimulating factor (MCSF), CSF1 (gene 1435)
As to the kind of experiment: BSK_CASM3C_MCSF: BioMAP Diversity Plus: CASM3C Assay for Macrophage colony-stimulating factor (MCSF) Biomarker Activity (AID 2283044; active = hit-call score of the fitted dose curve at least 0.9, where 1 is the maximum; inactive = score below 0.9;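 note: M-CSF protein amount quantified by ELISA after 24 h exposure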). Conditions: primary human coronary artery smooth muscle cells; actives raise or lower the signal.

Read-out in test [4]: Low-density lipoprotein receptor (LDLR), LDLR (gene 3949)
As to the kind of experiment: BSK_CASM3C_LDLR: BioMAP Diversity Plus: CASM3C Assay for Low-density lipoprotein receptor (LDLR) Biomarker Activity (AID 2283045; active = hit-call score of the fitted dose curve at least 0.9, where 1 is the maximum; inactive = score below 0.9;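 note: LDLR protein level on the cell surface quantified by ELISA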). Conditions: primary human coronary artery smooth muscle cells; actives raise or lower the signal.

Read-out in test [5]: serum amyloid A (SAA), SAA1 (gene 6288)
As to the kind of experiment: BSK_CASM3C_SAA: BioMAP Diversity Plus: CASM3C Assay for serum amyloid A (SAA) Biomarker Activity (AID 2283049; active = hit-call score of the fitted dose curve at least 0.9, where 1 is the maximum; inactive = score below 0.9;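 note: SAA protein level quantified by ELISA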). Conditions: primary human coronary artery smooth muscle cells; actives raise or lower the signal.

Read-out in test [6]: Interferon-gamma inducible Protein 10 (IP10), CXCL10 (gene 3627)
In words: BSK_hDFCGF_IP10: BioMAP Diversity Plus: hDFCGF Assay for Interferon-gamma inducible Protein 10 (IP10) Biomarker Activity (AID 2283053; active = hit-call score of the fitted dose curve at least 0.9, where 1 is the maximum; inactive = score below 0.9). Conditions: primary human foreskin fibroblasts; actives raise or lower the signal. Summed up:
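Chemical-treated human skin fibroblasts (primary) were sampled at 24 h for IP-10 by ELISA. Both increases and decreases relative to DMSO were scored.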

Read-out in test [7]: Vascular cell adhesion molecule 1 (VCAM1), VCAM1 (gene 7412)
In words: BSK_CASM3C_VCAM1: BioMAP Diversity Plus: CASM3C Assay for Vascular cell adhesion molecule 1 (VCAM1) Biomarker Activity (AID 2283055; active = hit-call score of the fitted dose curve at least 0.9, where 1 is the maximum; inactive = score below 0.9;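 note: VCAM-1 protein level quantified by ELISA on the cells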). Conditions: primary human coronary artery smooth muscle cells; actives raise or lower the signal.

Read-out in test [8]: Macrophage colony-stimulating factor (MCSF), CSF1 (gene 1435)
In words: BSK_hDFCGF_MCSF: BioMAP Diversity Plus: hDFCGF Assay for Macrophage colony-stimulating factor (MCSF) Biomarker Activity (AID 2283060; active = hit-call score of the fitted dose curve at least 0.9, where 1 is the maximum; inactive = score below 0.9). Conditions: AC50: primary human foreskin fibroblasts, actives raise or lower the signal unless noted; outcome: primary human foreskin fibroblasts, actives raise or lower the signal unless noted. Summed up: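 ELISA read-out of M-CSF in human dermal foreskin fibroblast cultures, 24 h after chemical dosing; gain or loss of signal fitted bidirectionally relative to DMSO baseline.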

Test [9] is described as follows: ATG_ERE_CIS: Attagene CIS-FACTORIAL HepG2 Assay for Estrogen Response Element (ERE) (AID 2282940; active = hit-call score of the fitted dose curve at least 0.9, where 1 is the maximum; inactive = score below 0.9). Conditions: HepG2 ERE cis-reporter, Attagene RNA transcript; actives raise or lower the signal. Summed up:
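Measuring endogenous transcription factor output, the assay doses transfected HepG2 cells for 24 hours and quantifies reporter transcripts by fluorescent RT-PCR and capillary electrophoresis, with DMSO as baseline.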

The target of test [10] is Steroid hormone receptor ERR1 (Homo sapiens) (UniProt P11474). In words: ATG_ERRa_TRANS: Attagene TRANS-FACTORIAL HepG2 Assay for human Estrogen-Related Receptor alpha (ERRa) (AID 2282971). Conditions: HepG2 Attagene TRANS reporter, ERRa transactivation. In a few lines: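 Transfected HepG2, 24 h dosing, ERRa-Gal4 chimera driving GAL4-UAS reporter. Readout: reporter mRNA via RT-PCR plus capillary electrophoresis (fluorescence). Positive direction vs DMSO control.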
Sequence of Steroid hormone receptor ERR1 (Homo sapiens) (P11474 whole entry, looked up, the tested form may be a part): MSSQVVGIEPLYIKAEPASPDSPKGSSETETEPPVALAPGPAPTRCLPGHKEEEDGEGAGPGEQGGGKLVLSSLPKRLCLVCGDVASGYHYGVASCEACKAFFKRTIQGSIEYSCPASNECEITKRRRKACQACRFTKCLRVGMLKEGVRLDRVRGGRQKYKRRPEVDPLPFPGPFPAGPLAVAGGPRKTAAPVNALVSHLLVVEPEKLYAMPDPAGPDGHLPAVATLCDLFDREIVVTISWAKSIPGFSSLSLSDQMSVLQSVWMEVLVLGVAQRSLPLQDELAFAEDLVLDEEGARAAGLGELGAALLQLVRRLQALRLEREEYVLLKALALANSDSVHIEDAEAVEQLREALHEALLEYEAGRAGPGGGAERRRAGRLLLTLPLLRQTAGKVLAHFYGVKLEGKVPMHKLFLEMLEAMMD

The target in test [11] is human Vitamin D Receptor (VDR), VDR (gene 7421) (UniProt P11473). As to the kind of experiment: ATG_VDR_TRANS: Attagene TRANS-FACTORIAL HepG2 Assay for human Vitamin D Receptor (VDR) (AID 2283022). Summed up:
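RT-PCR/capillary electrophoresis read-out of reporter mRNA induction in transiently transfected HepG2; 24 h dosing; chimeric NR-Gal4 (TRANS format); gain-of-signal fit against DMSO baseline.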

Test [12] has as its target Estrogen receptor beta (Homo sapiens) (UniProt Q92731). In words: OT_ER_ERbERb_1440: Odyssey Thera (OT) 24-hour HEK293T Protein-Complementation Assay for Estrogen Receptor-beta/-beta Homodimer (AID 2283380).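 Note: scored as signal increase over DMSO baseline for both agonists and antagonists.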 In a few lines:
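HEK293T cells stably expressing ER beta LBD (aa 310-547) homodimer fragment-complementation reporter, dosed 24 h. Cells formaldehyde-fixed, Draq5-stained; gain in nuclear (agonist) or nuclear plus cytoplasmic (antagonist) fluorescence versus DMSO read by laser scanning cytometry.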

For test [13], the target named is Peroxisome proliferator-activated receptor gamma (Homo sapiens) (UniProt P37231). As to the kind of experiment: OT_PPARg_PPARgSRC1_0480: Odyssey Thera (OT) 8-hour Protein-Complementation Assay for Peroxisome Proliferator-activated Receptor Gamma / SRC-1 Co-activator (AID 2283387).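 Note: nuclear to cytoplasmic split Venus YFP fluorescence ratio reporting PPARg SRC-1 interaction.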 Summed up: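 Read-out: 488 nm N/C fluorescence ratio from complemented Venus YFP fragments, ≥350 cells per image, gain-of-signal fitted against DMSO baseline. Fusions of PPARg/SRC-1 with IFP1/IFP2 expressed transiently in HEK293T; compounds applied 8 h.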
Sequence of Peroxisome proliferator-activated receptor gamma (Homo sapiens) (P37231 whole entry, looked up, the tested form may be a part): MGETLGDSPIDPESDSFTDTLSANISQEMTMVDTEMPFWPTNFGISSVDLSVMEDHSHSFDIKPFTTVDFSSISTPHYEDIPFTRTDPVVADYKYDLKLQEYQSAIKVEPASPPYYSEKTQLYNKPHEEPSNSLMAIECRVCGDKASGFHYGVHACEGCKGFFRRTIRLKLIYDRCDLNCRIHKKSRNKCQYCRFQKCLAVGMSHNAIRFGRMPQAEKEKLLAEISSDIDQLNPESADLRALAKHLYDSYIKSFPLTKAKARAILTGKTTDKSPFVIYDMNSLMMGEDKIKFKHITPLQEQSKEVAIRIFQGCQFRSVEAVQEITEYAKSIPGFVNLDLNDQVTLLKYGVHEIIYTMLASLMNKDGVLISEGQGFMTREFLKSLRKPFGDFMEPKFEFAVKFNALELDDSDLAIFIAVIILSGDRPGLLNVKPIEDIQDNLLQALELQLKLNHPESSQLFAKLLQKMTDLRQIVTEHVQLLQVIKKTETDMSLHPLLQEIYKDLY

Test [14] shares this target. As to the kind of experiment: OT_PPARg_PPARgSRC1_1440: Odyssey Thera (OT) 24-hour Protein-Complementation Assay for Peroxisome Proliferator-activated Receptor Gamma/ SRC-1 Co-activator (AID 2283388).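 Note: nuclear to cytoplasmic ratio of reconstituted Venus YFP fluorescence in fixed imaged cells.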 Summed up: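 Readout: nuclear-to-cytoplasmic 488 nm fluorescence ratio, ≥350 cells per image, 8 images per well, after 24 h compound exposure of HEK293T expressing PPARg/SRC-1 split-YFP fusions. Activity fitted in positive direction against DMSO.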

The nature of test [15]: ACEA_AR_agonist_AUC_viability: ACEA Biosciences xCELLigence Real-Time Cell Analysis on Androgen Receptor Agonism for Viability (AID 2283775).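 For AC50: viability read 80 hours after compound addition.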 In a few lines: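 Viability endpoint from xCELLigence impedance in 22Rv1 prostate cells at 80 h. Eight-point series, 100 uM maximum final.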
Test [16] in a line: ACEA_AR_antagonist_AUC_viability: ACEA Biosciences xCELLigence Real-Time Cell Analysis on Androgen Receptor Antagonism for Viability (AID 2283776).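 Note: 22Rv1 human prostate cancer cells growing on impedance electrode plates; area under impedance growth curve at 80 h after dosing as viability; hits lower the growth signal relative to DMSO meaning cytotoxicity.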 Summed up: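 Real-time electrical impedance tracks 22Rv1 proliferation after continuous compound exposure (top 100 uM final, 1:4 steps, 8 concentrations). The 80 h area-under-curve serves as the cytotoxicity readout relative to DMSO.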

In test [17] the target is Estrogen receptor beta (Homo sapiens) (UniProt Q92731). In words: OT_ER_ERbERb_0480: Odyssey Thera (OT) 8-hour HEK293T Protein-Complementation Assay for Estrogen Receptor-beta/-beta Homodimer (AID 2283357).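 Note: active means signal gain over DMSO baseline.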 In a few lines:
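Homodimerization of ER-beta LBD measured by protein-fragment complementation in HEK293T; 8 h dosing; fixed, Draq5 counterstain; fluorescence intensity gain over DMSO baseline, positive fitting direction; laser scanning cytometry.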

Test [18] deals with Retinoic acid receptor RXR-alpha (Homo sapiens) (UniProt P19793). As to the kind of experiment: OT_NURR1_NURR1RXRa_1440: Odyssey Thera (OT) 24-hour HEK293T Protein Complementation Assay for Nurr1/retinoid X receptor (RXR) (AID 2283386). In a few lines: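 Cell-based binding reporter: HEK293T cells, 24 h exposure, fluorescence-detected fragment complementation, DMSO as baseline.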
Sequence of Retinoic acid receptor RXR-alpha (Homo sapiens) (P19793 whole entry, looked up, the tested form may be a part): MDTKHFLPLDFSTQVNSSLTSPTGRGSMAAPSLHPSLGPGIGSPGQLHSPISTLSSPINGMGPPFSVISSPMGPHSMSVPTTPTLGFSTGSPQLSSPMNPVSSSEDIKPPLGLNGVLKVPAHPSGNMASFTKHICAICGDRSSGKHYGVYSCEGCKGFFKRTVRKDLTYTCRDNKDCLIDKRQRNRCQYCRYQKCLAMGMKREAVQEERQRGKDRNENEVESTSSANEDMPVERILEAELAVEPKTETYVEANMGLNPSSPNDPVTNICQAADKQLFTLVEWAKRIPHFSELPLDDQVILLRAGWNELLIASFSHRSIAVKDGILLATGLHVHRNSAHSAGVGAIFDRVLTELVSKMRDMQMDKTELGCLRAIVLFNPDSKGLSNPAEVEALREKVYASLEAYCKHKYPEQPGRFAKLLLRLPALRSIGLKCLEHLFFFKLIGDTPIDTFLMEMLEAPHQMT

Test [19] is described as follows: CCTE_Harrill_HTTr_CellCount_MCF7: CCTE's Cell Proliferation Assessment for the High-Throughput Transcriptomics (HTTr) Platform, Harrill Lab (AID 2284012).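 Note: count of Hoechst-stained nuclei per well by high-content imaging in MCF-7 cells; cells exposed to compound for six hours; intended direction is loss of nuclei count meaning fewer cells.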 In a few lines:
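For this full-screen endpoint, MCF-7 cultures received eight compound dilutions for six hours. Well nuclei counts from Hoechst imaging were analyzed relative to DMSO.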

Test [20] deals with Glucocorticoid receptor (Homo sapiens) (UniProt P04150). In words: ATG_GR_TRANS: Attagene TRANS-FACTORIAL HepG2 Assay for human Glucocorticoid Receptor (GR) (AID 2282978).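 Note: activators score as hits since higher reporter transcript over DMSO is fitted.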 Conditions: HepG2 Attagene TRANS GR reporter, mRNA transcription. In a few lines:
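HepG2 cells transiently transfected with multiplexed reporter units in which chimeric NR-GAL4 proteins drive GAL4-UAS reporters; 24 h compound exposure. Reporter mRNA measured by RT-PCR, 6-FAM labelling, HpaI digestion and capillary electrophoresis; gain-of-signal fitted versus DMSO.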

Inconclusive results are not listed. The source holds several records for some structures; these can differ, active in one and inactive in another. Active and inactive are the calls of the source. Rule for the calls, unless noted: active = hit-call score of the fitted dose curve at least 0.9, where 1 is the maximum; inconclusive = response in the unintended direction; inactive = score below 0.9.

Sequence of human Retinoic Acid Receptor gamma (RARg), RARG (gene 5916) (P13631 whole entry, looked up, the tested form may be a part): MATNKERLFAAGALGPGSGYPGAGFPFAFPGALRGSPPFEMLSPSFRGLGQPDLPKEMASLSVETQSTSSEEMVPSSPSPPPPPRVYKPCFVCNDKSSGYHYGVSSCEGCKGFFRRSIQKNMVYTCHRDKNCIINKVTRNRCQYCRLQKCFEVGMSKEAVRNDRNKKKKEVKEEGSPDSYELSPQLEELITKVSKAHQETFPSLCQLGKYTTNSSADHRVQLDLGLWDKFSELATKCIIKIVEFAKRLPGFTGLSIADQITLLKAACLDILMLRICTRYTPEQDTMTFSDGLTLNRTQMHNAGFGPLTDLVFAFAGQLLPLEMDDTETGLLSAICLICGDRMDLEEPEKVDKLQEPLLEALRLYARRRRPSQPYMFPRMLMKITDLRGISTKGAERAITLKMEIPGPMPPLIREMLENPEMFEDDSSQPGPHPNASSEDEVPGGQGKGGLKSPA
Sequence of human Vitamin D Receptor (VDR), VDR (gene 7421) (P11473 whole entry, looked up, the tested form may be a part): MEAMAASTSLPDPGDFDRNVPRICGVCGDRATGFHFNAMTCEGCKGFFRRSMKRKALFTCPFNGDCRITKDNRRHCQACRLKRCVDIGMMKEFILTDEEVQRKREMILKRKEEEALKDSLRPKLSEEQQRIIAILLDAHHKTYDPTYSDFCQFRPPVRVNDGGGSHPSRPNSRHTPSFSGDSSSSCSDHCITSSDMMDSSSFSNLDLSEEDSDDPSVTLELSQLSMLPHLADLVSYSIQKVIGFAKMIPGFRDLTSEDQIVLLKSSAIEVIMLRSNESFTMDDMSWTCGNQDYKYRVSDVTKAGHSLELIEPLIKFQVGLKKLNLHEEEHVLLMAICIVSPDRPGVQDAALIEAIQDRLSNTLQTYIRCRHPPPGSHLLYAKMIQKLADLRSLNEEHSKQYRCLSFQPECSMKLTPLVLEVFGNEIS
Sequence of Estrogen receptor beta (Homo sapiens) (Q92731 whole entry, looked up, the tested form may be a part): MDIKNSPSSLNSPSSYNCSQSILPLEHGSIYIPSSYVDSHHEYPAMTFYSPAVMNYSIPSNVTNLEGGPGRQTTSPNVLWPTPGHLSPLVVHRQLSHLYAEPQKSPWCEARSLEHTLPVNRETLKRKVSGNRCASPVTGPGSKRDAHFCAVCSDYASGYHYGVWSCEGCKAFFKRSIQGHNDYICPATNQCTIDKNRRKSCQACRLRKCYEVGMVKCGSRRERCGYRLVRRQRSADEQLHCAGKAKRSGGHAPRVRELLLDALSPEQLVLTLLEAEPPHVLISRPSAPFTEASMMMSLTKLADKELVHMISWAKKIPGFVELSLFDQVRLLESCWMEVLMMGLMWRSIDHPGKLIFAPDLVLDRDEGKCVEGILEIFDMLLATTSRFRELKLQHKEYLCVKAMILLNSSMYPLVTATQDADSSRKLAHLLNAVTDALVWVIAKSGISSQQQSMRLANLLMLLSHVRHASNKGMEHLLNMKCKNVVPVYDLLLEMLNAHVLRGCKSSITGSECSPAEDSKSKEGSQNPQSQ
Sequence of Glucocorticoid receptor (Homo sapiens) (P04150 whole entry, looked up, the tested form may be a part): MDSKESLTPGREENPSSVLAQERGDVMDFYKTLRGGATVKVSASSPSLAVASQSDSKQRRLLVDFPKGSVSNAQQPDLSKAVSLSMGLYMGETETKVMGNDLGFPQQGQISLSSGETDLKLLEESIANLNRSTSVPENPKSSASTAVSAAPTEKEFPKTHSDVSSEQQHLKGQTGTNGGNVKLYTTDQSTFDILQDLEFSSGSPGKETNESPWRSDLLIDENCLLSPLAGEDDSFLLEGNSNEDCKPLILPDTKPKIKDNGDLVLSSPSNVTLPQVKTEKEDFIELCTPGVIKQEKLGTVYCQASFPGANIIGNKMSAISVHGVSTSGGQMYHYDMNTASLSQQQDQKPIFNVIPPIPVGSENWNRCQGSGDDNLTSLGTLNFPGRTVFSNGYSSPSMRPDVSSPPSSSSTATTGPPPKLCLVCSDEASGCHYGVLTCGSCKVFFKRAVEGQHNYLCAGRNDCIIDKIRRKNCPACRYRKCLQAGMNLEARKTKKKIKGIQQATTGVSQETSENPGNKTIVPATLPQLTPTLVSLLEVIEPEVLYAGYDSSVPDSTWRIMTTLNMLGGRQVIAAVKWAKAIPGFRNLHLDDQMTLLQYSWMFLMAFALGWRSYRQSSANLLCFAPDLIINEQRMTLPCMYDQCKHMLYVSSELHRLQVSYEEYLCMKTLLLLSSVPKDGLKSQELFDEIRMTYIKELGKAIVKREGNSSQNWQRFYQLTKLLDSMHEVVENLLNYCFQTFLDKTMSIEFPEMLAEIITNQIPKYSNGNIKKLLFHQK

`CCC(=O)OCc1ccc(OC)cc1`: in test [1], the call was inactive.

On to `CC(C)CC(=O)CC(C)CC(C)C` (centres undefined), for which the figures for the AC50 in test [2], in test [3] and in test [7] were 30.1 µM (active), 34.6 µM (active) and 37.2 µM (active), respectively. Moreover, the outcome in test [4], in [5], in [6] and in test [8] was inactive.

Take `CCCCCCC1CCC(=O)O1` (centres undefined): the molecule was classed as inactive in [9], in test [10], in test [1], in test [11], in test [12] and in test [13]. For the same molecule, the outcome in test [14], in test [15] and in test [16] was inactive.

In the case of `Sc1nc2ccccc2s1`, the result in test [2], in [3], in test [4], in [5], in test [6] and in test [8] was inactive. In addition, the molecule was classed as inactive in test [17], in test [12], in [13], in test [14] and in [16]. Also, the AC50 in test [7] is 0.016 µM (active).

As to `OCCOCCOCCOCCOCCO`, in test [10], the result was inactive.

Regarding `O=C(O)/C=C\C(=O)O`, the molecule was called inactive in [10], in [17], in [12], in test [18], in test [15] and in test [19].

On to `CCCCNC(N)=O`, for which the result in [10] was inactive.

Turning to `O=C(O)c1ccccc1C(=O)O`, the molecule was called inactive in [9], in [20], in [18], in [15] and in [16].

Take `CCCCCCC(O)CCCCCCCCCCC(=O)OC` (centres undefined): the molecule was called inactive in test [20], in [1], in test [2], in test [3], in test [4] and in test [5]. Moreover, the outcome in test [6], in [7] and in [8] was inactive.

In the case of `CC(C)CC(=O)CC(C)C`, the molecule was classed as inactive in test [17], in test [12] and in test [18].

Consider `COC(=O)[C@]1(C)CCC[C@@]2(C)[C@H]1CC=C1C=C(C(C)C)CC[C@@H]12`, for which the molecule was classed as inactive in test [1], in [11], in test [17], in [12] and in test [18]. The AC50 in test [15] is 0.333 µM (active).

With `COCCCN`, the call in test [9] was inactive.

As for `CN(C)N=Nc1ccccc1`, the molecule was called inactive in [10].

With `CCC(C)=NO`, the molecule was classed as inactive in test [11], in test [2], in [3], in test [4], in test [5] and in test [6]. Also, the result in test [7], in test [8], in test [17], in test [12], in test [18] and in [15] was inactive. Also, the result in test [19] was inactive. Moreover, the AC50 in test [16] was 50 µM (active).

Consider `O=C(c1ccccc1)c1ccccc1O`, for which the result in [10], in test [12], in test [13], in [14], in test [15] and in test [16] was inactive. Moreover, the AC50 in test [17] was 50 µM (active).

Regarding `CN(C)Cc1cc(C(C)(C)C)c(O)c(C(C)(C)C)c1`, the outcome in test [11], in test [2], in test [3], in [4], in test [5] and in test [6] was inactive. For the same molecule, the outcome in [7] was inactive. Further, the AC50 in test [2] is 1.56 µM (active); in [5], 5.92 µM (active); in test [6], 12.8 µM (active); in [7], 0.15 µM (active); in [8], 18.3 µM [setting not given] (active). Also, in [8], the outcome is “inactive [setting not given]”.

`O=C(C(=O)c1ccccc1)c1ccccc1`: the result in test [10], in [2], in test [3], in test [4], in test [5] and in test [6] was inactive. For the same molecule, the outcome in test [7] and in [8] was inactive.

As a reminder, the AC50 is the concentration at which the activity in the assay is half-maximal.
